High-throughput results as filed in PubChem BioAssay.
ugtP null kill: compounds lethal to S. aureus RN4220 ugtP deletion mutant; OD600 growth, 16 h; growth inhibition, % (no concentration beside the values); hit rate 0.54% among 330,000; AID 1259309; in the data active = growth inhibition above about 68%
RN4220 kill: kills Staphylococcus aureus RN4220. S. aureus RN4220 growth, OD600, 16 h. inhibition, % (concentration not given with the values). hit rate 0.33% among 330,000; in the data active = inhibition above about 85%
VHR inh abs: inhibitors of human VHR1 phosphatase (DUSP3); inhibition, % at 13.3 µM; P51452; recombinant VHR phosphatase, pNPP absorbance; AID 1654; hit rate 0.52% among 290,000; in the data active = inhibition above about 50%
Target sequence (P51452 whole entry, looked up): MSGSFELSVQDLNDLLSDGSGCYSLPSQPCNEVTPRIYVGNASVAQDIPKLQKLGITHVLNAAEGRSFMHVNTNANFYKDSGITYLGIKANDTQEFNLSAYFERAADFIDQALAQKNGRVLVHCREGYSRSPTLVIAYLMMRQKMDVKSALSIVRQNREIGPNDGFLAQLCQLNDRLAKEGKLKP
SSB-PriA inh: inhibitors of Klebsiella pneumoniae PriA binding to SSB C-terminal tail. inhibition, % at 33 µM. AID 1272365. hit rate 0.6% among 430,000. AlphaScreen SSBct-PriA binding, biotinylated peptide; in the data active = inhibition mostly above about 37%, no sharp cut-off; inactive = mostly below about 20%
PfHsp40 rescue: compounds rescuing yeast from Plasmodium falciparum HSP40 toxicity | S. cerevisiae expressing PfHsp40, growth rescue, ATP luminescence | growth rescue, % at 12.5 µM | hit rate 0.68% among 340,000; in the data active = growth rescue above about 28%, passing the limit was not always enough; inconclusive = no clear call, values can overlap the other calls;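 note: yeast W303a lacking pdr1 and pdr3 grown in galactose medium; growth measured after three days at 30 °C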
Mtb hypoxia inh: Mtb hypoxia fluorescent reporter inhibition. M. tuberculosis hypoxia-regulated fluorescent reporter, fluorescence. fluorescence inhibition, % (test concentration not listed). hit rate 0.1% among 300,000; in the data active = fluorescence inhibition mostly above about 23%, no sharp cut-off; inactive = mostly below about 17%
Each line names hits and unclear results; the compound was inactive in the other large screens. An excerpt weighted towards active compounds, which were near 1.8% of everything screened.

CSc1ccccc1C(=O)Nc1nnc(-c2ccc3c(c2)OCO3)o1	none (no result: ugtP null kill, RN4220 kill, VHR inh abs, PfHsp40 rescue, Mtb hypoxia inh)
CCCCN1C(=N)N([C@@H](C)CN2CCC[C@H]2CN2C(N)=NC[C@H]2C(C)C)C[C@H]1[C@H](C)CC	none (no result: VHR inh abs)
CCCCCCOc1ccc(CN2CCN(C)CC2)cc1	ugtP null kill 85.7
CCOC(=O)c1cccc(NC(=O)CSc2nc(N)cc(N)n2)c1	VHR inh abs 56
CN(C)CCNC(=O)c1onc(CSc2ccc(F)c(F)c2)c1C(=O)NCCN(C)C	none (no result: ugtP null kill, RN4220 kill, Mtb hypoxia inh)
O=C(NCCN1Cc2cc(Cl)ccc2OCC1=O)c1ccno1	none (no result: ugtP null kill, RN4220 kill, VHR inh abs, PfHsp40 rescue, Mtb hypoxia inh)
CCOc1ccccc1N1C(=O)NC(=O)/C(=C/c2ccc3c4c(cccc24)CC3)C1=O	none
CCCC(=O)OCCNc1cc(Sc2nc3ccccc3[nH]2)c2nonc2c1[N+](=O)[O-]	ugtP null kill 100, RN4220 kill 96 (not shown: Mtb hypoxia inh)
O=C(CSc1nccn1-c1ccccc1)c1ccc(Cl)cc1	none (no result: Mtb hypoxia inh)
COc1ccc(/C=C/C(=O)NC(=S)Nc2ccccn2)cc1	SSB-PriA inh 38
O=C1/C(=C/c2ccc(-c3cccc(C(F)(F)F)c3)o2)SC(=S)N1CCCN1CCOCC1	none (no result: ugtP null kill, RN4220 kill, VHR inh abs, PfHsp40 rescue, Mtb hypoxia inh)
Cc1ccc(-n2nc(C)c(Sc3ccccc3[N+](=O)[O-])c2N)cc1	SSB-PriA inh 39
CCCCCOc1cccc(C(=O)Nc2nnc(CCOC)o2)c1	none (no result: ugtP null kill, RN4220 kill, VHR inh abs, PfHsp40 rescue, Mtb hypoxia inh)
O=C(O)CCN1C(=O)/C(=C\c2ccc(-c3nc4ccccc4s3)o2)SC1=S	ugtP null kill 101, RN4220 kill 109 (no result: Mtb hypoxia inh)
CCN(CC)S(=O)(=O)c1cccc(C(=O)Nc2ccc(Cl)cn2)c1	PfHsp40 rescue 56
Cc1ccc(C)c(Nc2c([N+](=O)[O-])cc(C(=O)N3CC(=O)Nc4ccccc43)cc2[N+](=O)[O-])c1	SSB-PriA inh 53
COc1ccc(-c2ccc(=O)n(CCCNC(=O)COc3ccccc3F)n2)cc1	none (no result: ugtP null kill, RN4220 kill, VHR inh abs, PfHsp40 rescue, Mtb hypoxia inh)
CCC(C(=O)N1CCC(c2nc(CCOC)no2)CC1)c1ccccc1 (stereo unspecified)	none (no result: ugtP null kill, RN4220 kill, VHR inh abs, PfHsp40 rescue, Mtb hypoxia inh)
C/C(=N\Nc1nccnc1Cl)c1ccc(F)cc1	none (no result: ugtP null kill, RN4220 kill, SSB-PriA inh, Mtb hypoxia inh)
O=C(O)CCN1C(=O)/C(=C/c2cn(-c3ccccc3)nc2-c2cccs2)SC1=S	ugtP null kill 93 (no result: PfHsp40 rescue)
Cc1ccc(Nc2cc(C)nc3c(C)c(C)cc([N+](=O)[O-])c23)cc1	SSB-PriA inh 66 (no result: ugtP null kill, RN4220 kill, VHR inh abs, PfHsp40 rescue, Mtb hypoxia inh)
COc1ccc(CCNC(=O)COc2ccc3c(C)cc(=O)oc3c2)cc1	none (no result: VHR inh abs)
CC(=O)c1cc(CN2CCC(n3nccc3NC(=O)c3ccccc3C)CC2)cs1	VHR inh abs 58.8
COc1cc(-c2nc3ccccc3nc2-c2ccc(O)c(OC)c2)ccc1O	none
CC(=O)N(C1=C(Cl)C(=O)c2ccccc2C1=O)C1CCCCC1	PfHsp40 rescue 147
Cc1ccnc2c1ccc1cccnc12	SSB-PriA inh 102.8 (not shown: VHR inh abs, Mtb hypoxia inh)
CC(O)c1nc2ccccc2n1C (stereo unspecified)	none (no result: ugtP null kill, RN4220 kill, VHR inh abs, PfHsp40 rescue, Mtb hypoxia inh)
O=C1CSC(=NN=Cc2ccccc2)N1Cc1ccco1	none (no result: VHR inh abs, SSB-PriA inh, PfHsp40 rescue)
Cc1cc(N2CCOCC2)n2ncc(-c3ccc(Cl)cc3)c2n1	none
Cc1cc(=O)oc2cc(OCC(=O)NCCc3ccccc3)ccc12	VHR inh abs 58
CC1CCCN(C(=O)CSc2nnc(-c3ccc(O)cc3)o2)C1 (stereo unspecified)	none
O=C1NC(c2c(F)cccc2Cl)C(C(=O)c2ccccc2)C(O)(C(F)(F)F)N1 (stereo unspecified)	none (no result: ugtP null kill, RN4220 kill, VHR inh abs, PfHsp40 rescue, Mtb hypoxia inh)
CC(C)C1CC(CCNCc2ccc(N(C)C)cc2)(c2ccccc2)CCO1 (stereo unspecified)	none (no result: ugtP null kill, RN4220 kill, Mtb hypoxia inh)
CCOc1ccc(NC(=O)Cn2sc3nc(C)cc(C)c3c2=O)cc1	PfHsp40 rescue 74
O=C(/C=C/c1c(F)cccc1Cl)c1ccc(O)cc1	PfHsp40 rescue 37
Cc1ccc2c(c1Cl)NC(C(=O)O)C1CC(Sc3ccccc3[N+](=O)[O-])C(Cl)C21 (stereo unspecified)	none
O=C(NC(=S)N(CCc1ccccc1)CCc1ccccc1)c1ccco1	PfHsp40 rescue 187
COC(=O)c1sccc1NC(=O)Nc1cccc(C)c1	VHR inh abs 50
Clc1ccc(CSc2cccc3cccnc23)cc1Cl	none (no result: ugtP null kill, RN4220 kill, VHR inh abs, PfHsp40 rescue, Mtb hypoxia inh)
O=C1OCCN1N=Cc1ccc([N+](=O)[O-])o1	ugtP null kill 100, RN4220 kill 100 (no result: VHR inh abs, PfHsp40 rescue)
COc1ccccc1-n1cnc2cc(NS(=O)(=O)c3ccc(Br)cc3)ccc21	SSB-PriA inh 41
CC[n+]1c(/C=C/c2ccc(N(C)C)cc2)ccc2ccccc21	ugtP null kill 96, RN4220 kill 98
